According to PubChem BioAssay:
Calls of active or inactive are those of the source.

How the values were obtained:
Albumin (Bos taurus) = Albumin (Bos taurus) (UniProt P02769); test: bovine serum albumin binders on microarray, profiling panel, artefact control for SMM control protein annotation, biochemical, small-molecule microarray, Alexa647 label, 635/667 nm fluorescence (AID 1118); details: BSA-A647 binding, fluorescence 635 nm, higher = more signal;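 note: score merges 667 nm emission intensity and signal-to-noise per printed compound spot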
[1] = small-molecule microarray binders of probe aXIP, primary screen, biochemical, NeuroSMM set, 635/667 nm fluorescence (AID 1119); details: higher = more signal, called active from +8 up or from −8 down;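 note: probe is the protein aXip251-270 applied at 1 µg/mL to compound-printed slides; binding of probe to printed compounds measured as 667 nm fluorescence plus signal to noise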
[2] = small-molecule binders of probe aNOTCH3, primary screen, biochemical, small-molecule microarray, 635/667 nm fluorescence (AID 1120); details: higher = more signal;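 note: probe is a biotin-tagged antibody raised against NOTCH3 rather than NOTCH3 protein; score merges spot fluorescence near 667 nm with spot signal to noise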
[3] = small-molecule binders of probe aNOTCH2, primary screen, biochemical, small-molecule microarray, 635/667 nm fluorescence (AID 1121); details: higher = more signal;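 note: score merges feature fluorescence read at 667 nm with its signal to noise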
[4] = target: Carbonic anhydrase 2 (Homo sapiens) (UniProt P00918); test: CAII small-molecule binders, profiling panel, biochemical, small-molecule microarray, Alexa647-labelled CAII (AID 1122); details: CAII-A647 binding fluorescence, higher = more signal
[5] = COS7 lysate on small-molecule microarray, probe aHis, 635 nm (AID 1123); details: COS7 cell lysate, fluorescence, higher = more signal;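 note: z-score combines 667nm fluorescence intensity with signal-to-noise per printed compound spot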
[6] = compound binding in COS7 lysate, probe aLAP1, primary screen, cell lysate, small-molecule microarray (AID 1124); details: probe aLAP1, fluorescence, higher = more signal;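 note: lysate comes from COS7 cells expressing LAP1 and is applied at 0.3 µg/mL; score merges spot fluorescence near 667 nm with signal-to-noise over triplicate slides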
Sam68 (KHDRBS1) = test: Sam68 small-molecule binders, primary screen, biochemical, small-molecule microarray, 635 nm fluorescence (AID 1125); details: small-molecule microarray binding, higher = more signal;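 note: score merges 667 nm channel intensity with signal to noise over triplicate slides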
[7] = tested on: Chordin-like protein 2 (CHRDL2); test: CHRDL2 small-molecule binders, primary screen, biochemical, small-molecule microarray, 635 nm fluorescence (AID 1126); details: small-molecule microarray binding, fluorescence 635 nm; higher = more signal;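 note: printed compound slides probed with Chrdl2 protein at 4 µg/mL for 1 h at 4 C; score merges 667 nm emission intensity with signal to noise over three replicate slides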
[8] = target: Concanavalin-A (Canavalia ensiformis) (UniProt P02866); test: ConA small-molecule binders, primary screen, artefact control for SMM control protein annotation, biochemical, small-molecule microarray, Alexa647 label, 635 nm (AID 1127); details: ConA-A647 binding fluorescence, higher = more signal;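 note: z combines 667 nm emission intensity with signal-to-noise across three replicate slides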
[9] = anti-His antibody binders, primary screen, artefact control for SMM control protein annotation, biochemical, small-molecule microarray, 635 nm fluorescence (AID 1128); details: anti-His Alexa647 antibody binding, higher = more signal;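 note: score merges feature fluorescence with signal-to-noise for each printed compound spot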
[10] = tested on: Human papillomavirus type 1a E7 protein (residues 1-88); test: HPV1a E7 small-molecule binders, primary screen, biochemical, small-molecule microarray, residues 1-88, 635 nm (AID 1129); details: small-molecule microarray binding, fluorescence 635 nm; higher = more signal
[11] = target: Focal adhesion kinase 1 (Homo sapiens) (UniProt Q05397); test: small-molecule microarray binders of FAK, primary screen, biochemical, 635/667 nm fluorescence, BSA, DTT (AID 1130); details: PTK2 binding, 635 nm fluorescence, higher = more signal;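 note: composite of spot emission at 667 nm and signal to noise over triplicate slides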
[12] = tested on: Fibrinogen (Alexa647-labelled); test: fibrinogen binders on compound microarrays, profiling panel, artefact control for SMM control-protein annotation, biochemical, small-molecule microarray, 635/667 nm fluorescence (AID 1131); details: fibrinogen-A647 binding fluorescence, higher = more signal;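 note: z-score merges 667 nm fluorescence with per-spot signal-to-noise over triplicate slides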
[13] = target: Follistatin (Homo sapiens) (UniProt P19883); test: follistatin binders on small-molecule microarrays, primary screen, biochemical, small-molecule microarray, 635/667 nm fluorescence (AID 1132); details: FST binding, 635 nm fluorescence, higher = more signal
[14] = target: Fibroblast growth factor 2 (Homo sapiens) (UniProt P09038); test: FGF2 binders on small-molecule microarrays, primary screen, biochemical, small-molecule microarray, 635/667 nm fluorescence (AID 1133); details: small-molecule microarray binding, FGF2, fluorescence 635/667; higher = more signal
[15] = mitochondrial membrane potential change in A549 cells, profiling panel, cell-based, JC-1 fluorescence, basal, 24 h, 100 nL (AID 1138); details: higher = more signal;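 note: A549 lung adenocarcinoma cells under basal conditions with no added stimulus; test concentration not given here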
Lefty1 = Lefty1 binders on small-molecule microarrays, primary screen, biochemical, small-molecule microarray, 635/667 nm fluorescence (AID 1139); details: small-molecule microarray binding, fluorescence 635/667; higher = more signal
[16] = tested on: wheat germ agglutinin (Triticum aestivum), Alexa647-labelled; test: wheat germ agglutinin binders on compound microarrays, profiling panel, artefact control for SMM control-protein annotation, biochemical, small-molecule microarray, 635/667 nm fluorescence (AID 1140); details: WGA-A647 binding, 635 nm fluorescence, higher = more signal;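 note: score merges 667 nm feature emission with signal to noise over triplicate slides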
[17] = target: Luciferin 4-monooxygenase (Photinus pyralis) (UniProt P08659); test: firefly luciferase enzyme inhibitors, primary screen, biochemical, luminescence, purified enzyme, 2006 set (AID 1141); details: SteadyGlo luminescence, 30 min, higher = more signal, called active from +8 up or from −8 down;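 note: cell-free assay with purified firefly luciferase at 100 ng per well in PBS; test concentration not given here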
Luciferin 4-monooxygenase (Photinus pyralis), sequence (P08659 whole entry, looked up): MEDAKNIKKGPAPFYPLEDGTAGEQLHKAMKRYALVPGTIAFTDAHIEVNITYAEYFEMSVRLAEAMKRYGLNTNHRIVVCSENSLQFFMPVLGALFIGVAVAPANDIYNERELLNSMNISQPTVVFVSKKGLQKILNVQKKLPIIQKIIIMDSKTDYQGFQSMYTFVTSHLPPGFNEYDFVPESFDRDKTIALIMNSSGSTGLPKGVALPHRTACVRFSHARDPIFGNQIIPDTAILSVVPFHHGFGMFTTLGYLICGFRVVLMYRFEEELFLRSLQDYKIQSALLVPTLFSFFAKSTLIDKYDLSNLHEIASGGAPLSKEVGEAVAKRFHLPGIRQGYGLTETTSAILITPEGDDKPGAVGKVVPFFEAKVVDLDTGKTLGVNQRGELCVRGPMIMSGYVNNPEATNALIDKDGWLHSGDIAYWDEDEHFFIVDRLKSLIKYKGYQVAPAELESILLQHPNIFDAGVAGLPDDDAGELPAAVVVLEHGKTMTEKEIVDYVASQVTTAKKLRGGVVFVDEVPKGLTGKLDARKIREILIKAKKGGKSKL

Concanavalin-A (Canavalia ensiformis), sequence (P02866 whole entry, looked up): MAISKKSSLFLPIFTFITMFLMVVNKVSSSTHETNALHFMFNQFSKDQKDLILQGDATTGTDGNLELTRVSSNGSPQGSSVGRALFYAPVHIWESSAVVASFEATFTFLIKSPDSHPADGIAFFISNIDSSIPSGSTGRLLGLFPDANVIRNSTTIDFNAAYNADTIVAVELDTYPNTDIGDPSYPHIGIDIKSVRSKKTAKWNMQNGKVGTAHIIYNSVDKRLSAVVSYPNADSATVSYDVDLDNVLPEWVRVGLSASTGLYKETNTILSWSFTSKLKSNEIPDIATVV
Focal adhesion kinase 1 (Homo sapiens), sequence (Q05397 whole entry, looked up): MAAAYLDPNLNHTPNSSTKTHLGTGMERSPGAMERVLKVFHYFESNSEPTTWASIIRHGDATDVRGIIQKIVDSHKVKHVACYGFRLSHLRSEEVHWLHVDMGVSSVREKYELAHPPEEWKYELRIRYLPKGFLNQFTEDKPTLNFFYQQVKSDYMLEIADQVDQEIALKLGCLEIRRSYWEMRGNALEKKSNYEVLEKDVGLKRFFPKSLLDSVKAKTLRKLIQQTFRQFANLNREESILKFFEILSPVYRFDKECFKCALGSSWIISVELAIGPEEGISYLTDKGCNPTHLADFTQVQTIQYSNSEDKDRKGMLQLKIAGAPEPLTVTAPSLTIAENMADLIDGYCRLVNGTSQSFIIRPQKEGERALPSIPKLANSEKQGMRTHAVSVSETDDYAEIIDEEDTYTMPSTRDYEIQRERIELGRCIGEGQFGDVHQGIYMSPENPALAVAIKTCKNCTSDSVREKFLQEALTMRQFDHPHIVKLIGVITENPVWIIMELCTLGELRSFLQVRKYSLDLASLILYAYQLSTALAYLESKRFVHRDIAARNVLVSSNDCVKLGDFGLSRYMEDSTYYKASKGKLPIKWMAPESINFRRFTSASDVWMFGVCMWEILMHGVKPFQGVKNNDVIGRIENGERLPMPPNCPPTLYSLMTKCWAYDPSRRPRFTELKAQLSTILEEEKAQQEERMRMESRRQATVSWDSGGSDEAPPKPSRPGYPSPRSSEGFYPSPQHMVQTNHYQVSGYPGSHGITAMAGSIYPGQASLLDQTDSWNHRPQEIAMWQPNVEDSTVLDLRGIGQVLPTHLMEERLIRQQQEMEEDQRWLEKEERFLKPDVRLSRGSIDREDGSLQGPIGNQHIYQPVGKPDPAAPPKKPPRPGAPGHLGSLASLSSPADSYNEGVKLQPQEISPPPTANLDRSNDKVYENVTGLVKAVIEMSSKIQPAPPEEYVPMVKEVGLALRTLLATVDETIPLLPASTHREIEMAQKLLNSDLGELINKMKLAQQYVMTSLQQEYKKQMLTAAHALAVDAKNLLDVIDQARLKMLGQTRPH
Fibroblast growth factor 2 (Homo sapiens), sequence (P09038 whole entry, looked up): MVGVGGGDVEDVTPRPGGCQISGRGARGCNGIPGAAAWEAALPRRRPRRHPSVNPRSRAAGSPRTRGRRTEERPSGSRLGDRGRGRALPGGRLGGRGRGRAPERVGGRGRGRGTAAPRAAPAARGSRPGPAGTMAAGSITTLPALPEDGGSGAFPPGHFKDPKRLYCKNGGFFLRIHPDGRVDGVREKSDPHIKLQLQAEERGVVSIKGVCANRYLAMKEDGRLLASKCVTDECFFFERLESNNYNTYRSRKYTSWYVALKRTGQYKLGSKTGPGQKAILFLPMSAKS
Follistatin (Homo sapiens), sequence (P19883 whole entry, looked up): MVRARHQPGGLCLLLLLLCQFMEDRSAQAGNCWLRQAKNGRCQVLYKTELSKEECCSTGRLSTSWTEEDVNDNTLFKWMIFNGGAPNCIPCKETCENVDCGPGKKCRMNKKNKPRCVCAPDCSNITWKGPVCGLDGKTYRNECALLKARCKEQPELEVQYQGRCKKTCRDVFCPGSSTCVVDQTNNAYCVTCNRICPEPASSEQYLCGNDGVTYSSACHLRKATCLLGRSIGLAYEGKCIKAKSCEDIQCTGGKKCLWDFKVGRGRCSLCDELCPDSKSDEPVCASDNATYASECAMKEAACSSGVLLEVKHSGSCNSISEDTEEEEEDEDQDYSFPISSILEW
Albumin (Bos taurus), sequence (P02769 whole entry, looked up): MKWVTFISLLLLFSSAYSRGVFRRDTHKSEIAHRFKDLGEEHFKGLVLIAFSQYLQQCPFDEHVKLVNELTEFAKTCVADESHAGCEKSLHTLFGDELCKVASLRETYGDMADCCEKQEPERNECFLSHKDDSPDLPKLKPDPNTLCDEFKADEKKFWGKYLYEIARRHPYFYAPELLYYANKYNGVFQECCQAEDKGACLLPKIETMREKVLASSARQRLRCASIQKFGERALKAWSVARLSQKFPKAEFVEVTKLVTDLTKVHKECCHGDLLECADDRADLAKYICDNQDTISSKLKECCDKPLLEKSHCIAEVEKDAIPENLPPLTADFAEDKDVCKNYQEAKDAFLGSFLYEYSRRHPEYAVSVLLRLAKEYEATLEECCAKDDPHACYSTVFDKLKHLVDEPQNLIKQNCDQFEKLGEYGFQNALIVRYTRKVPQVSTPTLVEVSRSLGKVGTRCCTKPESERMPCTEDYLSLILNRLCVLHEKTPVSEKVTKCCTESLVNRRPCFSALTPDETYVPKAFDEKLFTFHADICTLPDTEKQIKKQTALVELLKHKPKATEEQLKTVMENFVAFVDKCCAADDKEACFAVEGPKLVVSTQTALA

SMILES | composite z-score (Albumin (Bos taurus)) | composite Z-score [1] | composite z-score [2] | composite z-score [3] | composite z-score [4] | composite z-score [5] | composite z-score [6] | composite z-score (Sam68 (KHDRBS1)) | composite z-score [7] | composite z-score [8] | composite z-score [9] | composite z-score [10] | composite z-score [11] | composite z-score [12] | composite z-score [13] | composite z-score [14] | z-score [15] | composite z-score (Lefty1) | composite z-score [16] | z-score [17]
CCCCC(=C=CC[C@@H](O)c1ccc(OCCO)cc1)C[C@@H](O)COCc1ccccc1 | -0.28 | -0.114 (inactive) | -0.182 | -0.145 | 0.868 | 0.173 | -0.268 | 0.61 | 0.0396 | -0.382 | 0.0164 | -0.445 | -0.0498 | -1.01 | 1.31 | 0.567 | 1.72 | 0.973 | 0.614 | -1.58 (inactive)
CC(=O)NCCCC[C@@H]1NC(=O)[C@@H]2C[C@H](C(=O)O)[C@H](c3ccc(O)cc3)N2C1=O | -0.757 | 1.77 (inactive) | -0.594 | -0.1 | 0.658 | -0.0142 | -0.0574 | -1.04 | -0.755 | 0.092 | 2.07 | -1.12 | -0.58 | -0.408 | -0.893 | -1.15 | -0.61 | -1.71 | -0.885 | 0.75 (inactive)
COCCOC(=O)N1C(=O)[C@@]2(c3cc(C#CC4=CCCCC4)ccc31)[C@H](c1ccccc1OCCO)N1[C@H](c3ccccc3)[C@H](c3ccccc3)OC(=O)[C@H]1[C@@H]2C(=O)N1CCc2cc(OC)c(OC)cc2C1 | -0.157 | 0.0781 (inactive) | -0.406 | -0.255 | 0.426 | 0.641 | 0.379 | 1.3 | 0.774 | 0.856 | 0.891 | 1.2 | 0.204 | 0.764 | 1.28 | 0.917 | -0.682 | 0.555 | 0.441 | -1.97 (inactive)
COc1c(C)cc(-c2cc3c(c(-c4ccccc4)n2)[Si](C(C)C)(C(C)C)OC3)cc1C | 0.247 | 0.478 (inactive) | -0.116 | -0.21 | -0.185 | -0.591 | -0.154 | -0.5 | 0.652 | 0.134 | 0.188 | -0.892 | -0.353 | 0.363 | 0.134 | 0.514 | 0.439 | -0.135 | 0.245 | 0.411 (inactive)
CCOC(=O)C[C@H]1[C@H](OC(=O)Cc2ccc3c(c2)OCO3)[C@@H](NC(=O)Cc2ccc(OC)cc2)c2cc(OCCCO)ccc2N1C(=O)c1ccccc1 | 0.793 | -0.0539 (inactive) | -0.141 | -0.0502 | 0.461 | 0.682 | -0.0207 | 1.01 | -0.353 | 0.277 | 0.0506 | 0.814 | 0.668 | 0.511 | 0.41 | 0.251 | 1.57 | 0.389 | 0.956 | -0.566 (inactive)
O=C(O)[C@H](Cc1ccccc1)n1cc(-c2ccccn2)nn1 | 0.672 | -0.341 (inactive) | -0.0311 | -0.1 | 0.285 | 0.383 | 0.132 | 0.614 | 0.129 | 0.862 | 0.908 | 0.585 | 0.19 | 0.919 | 0.676 | 0.0069 | -0.47 | 0.5 | 0.425 | 1.01 (inactive)
COCCOC(=O)N1C(=O)[C@@]2(c3cc(C#CCNC(N)=O)ccc31)[C@H](C(=O)N1CCCCCCC1)[C@H]1C(=O)O[C@H](c3ccccc3)[C@H](c3ccccc3)N1[C@@H]2c1ccc(O)cc1 | 0.0763 | 0.559 (inactive) | 0.239 | -0.0714 | 0.354 | 0.654 | 0.285 | 1.11 | 0.626 | 1.03 | -0.269 | 1 | 0.478 | 0.391 | 1.4 | 1.24 | -0.606 | 0.742 | 0.128 | -0.352 (inactive)
CC(C)C(=C=CC[C@@H](O)c1ccccc1OCCO)C[C@@H](O)COCc1ccccc1 | -0.111 | 0.477 (inactive) | -0.132 | 0.0363 | 0.813 | 1.37 | 0.641 | 0.773 | 0.0362 | 0.639 | -0.0424 | 0.42 | -0.0011 | 0.807 | 1.28 | 1.45 | 1.88 | 0.435 | 0.288 | -2.5 (inactive)
CC=CC(O)C1C=CC2C(=O)N(C)C(=O)C2N1N1CCCCC1 (stereo not given) | 1.01 | 0.298 (inactive) | 0.16 | 0.0701 | 0.783 | 2.48 | 0.466 | 1.27 | -0.0061 | 0.915 | 0.523 | 1.19 | 0.518 | 0.714 | 1.08 | -0.0299 | -0.138 | 0.446 | 0.864 | -0.451 (inactive)
NCCCCCNC(=O)[C@@H]1C[C@@H]2C(=O)N[C@@H](CCCCN)C(=O)N2[C@@H]1c1cccc(OCCO)c1 | 0.104 | 0.416 (inactive) | -0.0168 | -0.0637 | -0.153 | 0.043 | 1.55 | 0.668 | 1.18 | -0.0079 | 2.33 | -0.0045 | -0.214 | 0.101 | 1.17 | 1.25 | 0.844 | 1.54 | 0.715 | 1.03 (inactive)
O=C1C2C=CC(C(O)c3cc(C(F)(F)F)cc(C(F)(F)F)c3)N(Nc3ccc([N+](=O)[O-])cc3)C2C(=O)N1c1ccccc1 (stereo not given) | 0.888 | -0.311 (inactive) | 0.37 | -0.0523 | 0.616 | 2.74 | -0.0967 | 1.33 | -0.298 | 1.15 | 0.338 | 1.24 | 0.681 | 1.02 | 1.05 | 0.4 | -0.953 | 0.953 | 0.599 | 0.833 (inactive)
